A short description of test [1]: qHTS assay to identify small molecule antagonists of the thyroid receptor (TR) signaling pathway - cell viability counter screen (AID 743064). Also: nearly all actives have a fitted effect of over 50% in size. Also: potency is read from the fitted curve at half-maximal effect. The essentials:
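Rat GH3 pituitary tumor cells stably expressing two TR response elements driving luciferase were plated, rested 4 h, then dosed with library compounds and T3 (1 nM final). After 23.5 h at 37 °C, CellTiter-Fluor was added for 30 min and fluorescence recorded.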
For orientation: In qHTS, concentration-response curves come from the screen itself.

Test [2] in a line: qHTS assay to identify small molecule antagonists of the thyroid receptor (TR) signaling pathway (AID 743065). Also: nearly all actives have a fitted effect of over 55% in size. Also: potency is read from the fitted curve at half-maximal effect. The essentials: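 Antagonism measured as loss of luciferase signal in GH3 cells stably carrying a TRE-luciferase reporter, co-treated with compound and T3 (1 nM final) for 23.5 h at 37 C. Viability was read in the same well by CellTiter-Fluor.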
Test [3] concerns thyroid hormone receptor (rat, GH3 cells). Briefly: qHTS assay to identify small molecule agonists of the thyroid receptor (TR) signaling pathway (AID 743066; calls by dose curve; also: potency is read from the fitted curve at half-maximal effect).
In test [4] the target is Estrogen receptor (Homo sapiens) (UniProt P03372). Briefly: qHTS assay to identify small molecule antagonists of the estrogen receptor alpha (ER-alpha) signaling pathway (AID 743069; active = well fitted curve in the direction sought with a large enough effect in the signal ratio in the repeat runs, not every such curve was filed as active; the % refers to the signal ratio). The essentials:
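Antagonist mode: compounds in DMSO were co-added with 17beta-estradiol to ER-alpha-bla HEK293 cells (2% charcoal-stripped serum) and left 18 h at 37C. Reporter inhibition was measured as FRET fluorescence after 2 h LiveBLAzer substrate at room temperature.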

The target is the same in test [5]. Briefly: qHTS assay to identify small molecule agonists of the estrogen receptor alpha (ER-alpha) signaling pathway (AID 743075; calls by dose curve;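 also: HEK293 GripTite cells with ER-alpha and UAS-driven beta-lactamase reporter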).
Test [6] shares this target. The test is described as follows: qHTS assay to identify small molecule agonists of the estrogen receptor alpha (ER-alpha) signaling pathway using the BG1 cell line (AID 743079). Also: nearly all actives have a fitted effect of over 20% in size. Also: potency is read from the fitted curve at half-maximal effect. The conditions noted are these: BG1Luc4E2 cells, ERE-luciferase agonist, 22 h; activation: at 70.3 µM (top of the series).
Test [7] is described as follows: qHTS assay to identify small molecule antagonists of the estrogen receptor alpha (ER-alpha) signaling pathway using the BG1 cell line (AID 743080; calls by dose curve;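 also: BG1 cells stimulated with 17beta-estradiol alongside compound; nearly all actives have a fitted effect of over 25% in size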; also: potency is read from the fitted curve at half-maximal effect). The procedure, abridged:
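Luciferase inhibition measured with ONE-Glo after 30 min at RT in BG1Luc4E2 cells given test compounds and 17beta-estradiol for 21.5 h at 37 C; CellTiter-Fluor viability read in the same wells beforehand.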

A short description of test [8]: qHTS assay to identify small molecule antagonists of the estrogen receptor alpha (ER-alpha) signaling pathway using the BG1 cell line - cell viability counter screen (AID 743081).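 Also: compound given together with 17beta-estradiol as the ER stimulus; nearly all actives have a fitted effect of over 45% in size.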 Also: potency is read from the fitted curve at half-maximal effect.
For a further test, the target named is Aromatase (Homo sapiens) (UniProt P11511). The test is described as follows: qHTS assay to identify aromatase inhibitors (AID 743083). Also: nearly all actives have a fitted effect of over 55% in size. Also: potency is read from the fitted curve at half-maximal effect.
Aromatase (Homo sapiens), sequence (P11511 whole entry, looked up): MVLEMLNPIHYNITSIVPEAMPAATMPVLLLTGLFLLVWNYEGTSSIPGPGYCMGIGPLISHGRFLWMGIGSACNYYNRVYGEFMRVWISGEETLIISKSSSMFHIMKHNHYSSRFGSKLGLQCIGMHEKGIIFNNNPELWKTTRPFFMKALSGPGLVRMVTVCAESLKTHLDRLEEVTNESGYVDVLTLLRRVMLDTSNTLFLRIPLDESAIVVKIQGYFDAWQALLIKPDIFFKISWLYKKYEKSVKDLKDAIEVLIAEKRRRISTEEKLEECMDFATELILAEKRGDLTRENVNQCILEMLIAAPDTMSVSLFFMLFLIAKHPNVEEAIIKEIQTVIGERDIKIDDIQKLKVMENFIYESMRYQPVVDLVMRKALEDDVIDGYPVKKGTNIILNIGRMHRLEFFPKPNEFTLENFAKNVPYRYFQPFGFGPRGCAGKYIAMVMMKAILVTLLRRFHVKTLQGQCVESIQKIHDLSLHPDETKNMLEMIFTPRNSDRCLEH
A short description of test [9]: qHTS assay to identify small molecule antagonists of the estrogen receptor alpha (ER-alpha) signaling pathway - cell viability counter screen (AID 743074; calls by dose curve;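 also: HEK293 cells carrying ER-alpha-UAS-bla reporter stimulated with 17beta-estradiol; nearly all actives have a fitted effect of over 45% in size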).

This note sets out measurements from PubChem BioAssay (Tox21).

Records with an inconclusive call do not appear. Activity calls are given as the source filed them. Unless noted, calls follow the shape of the dose curve; as a rule, active = well fitted curve in the direction sought with a large enough effect in the repeat runs; inconclusive = weak or mixed curves; inactive = no such curve, though single readings can be large; an effect the other way counts as inactive or inconclusive.

Estrogen receptor (Homo sapiens), sequence (P03372 whole entry, looked up): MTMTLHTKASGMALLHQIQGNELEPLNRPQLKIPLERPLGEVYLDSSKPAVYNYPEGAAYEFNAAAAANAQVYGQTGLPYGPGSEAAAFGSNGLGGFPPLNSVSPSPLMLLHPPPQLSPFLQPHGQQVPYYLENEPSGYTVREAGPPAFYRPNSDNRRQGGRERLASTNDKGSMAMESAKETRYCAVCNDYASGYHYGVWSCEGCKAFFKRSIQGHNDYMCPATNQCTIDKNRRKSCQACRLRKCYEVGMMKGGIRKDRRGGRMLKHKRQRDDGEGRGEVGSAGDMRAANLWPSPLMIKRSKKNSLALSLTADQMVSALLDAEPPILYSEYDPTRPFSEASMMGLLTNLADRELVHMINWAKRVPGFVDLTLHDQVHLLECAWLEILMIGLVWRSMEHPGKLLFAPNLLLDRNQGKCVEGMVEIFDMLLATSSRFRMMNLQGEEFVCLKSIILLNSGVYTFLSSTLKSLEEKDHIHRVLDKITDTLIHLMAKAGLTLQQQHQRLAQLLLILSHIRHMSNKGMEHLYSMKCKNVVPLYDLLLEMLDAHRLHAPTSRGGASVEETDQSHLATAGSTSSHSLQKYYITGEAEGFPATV

With `O=C[C@H](O)[C@@H](O)[C@H](O[C@H]1O[C@H](CO)[C@@H](O[C@H]2O[C@H](CO)[C@@H](O)[C@H](O)[C@H]2O)[C@H](O)[C@H]1O)[C@H](O)CO`, the Potency entry in test [1], in test [2], in test [3], in test [4], in [5] and in test [7] was “inactive” throughout. Besides, the Potency result (in test [8]; with Aromatase (Homo sapiens)) was “inactive” each time. In addition, the Potency in test [6] is 26.6 µM (active).
Turning to `OCC(O)COc1ccc(Cl)cc1` (centres undefined), the Potency entry in [1], in test [2], in [3], in test [4], in test [5] and in [6] was “inactive” each time. The Potency entry (in [7]; in test [8]; in the test with Aromatase (Homo sapiens)) was “inactive” throughout.
For the compound `CN[C@H]1CCc2cc(OC)c(OC)c(OC)c2-c2ccc(OC)c(=O)cc21`, the figures for the Potency in test [1], in [2] and in test [7] were 0.119 µM (active), 0.0841 µM (active) and 0.0841 µM (active), respectively. In addition, the Potency result (in [3]; in test [4]; in test [6]; in test [8]; with Aromatase (Homo sapiens)) was “inactive” each time.
Consider `CC[C@H](CC[C@@H](C)[C@H]1CC[C@H]2[C@@H]3CC=C4C[C@@H](O)CC[C@]4(C)[C@H]3CC[C@]12C)C(C)C`, for which the Potency result in [1], in [2], in test [3], in test [9], in test [5] and in [6] was “inactive” in each case. Further, the Potency entry (in [7]; in test [8]; with Aromatase (Homo sapiens)) was “inactive” in each case.
For `CO[C@H]1[C@@H](O)[C@H](N)[C@@H](O[C@H]2O[C@H]([C@H](C)N)CC[C@H]2N)[C@H](O)[C@@H]1N(C)C(=O)CN`, the Potency entry in test [1], in test [2], in [3], in test [4], in test [5] and in [7] was “inactive” in each case. The Potency entry (in [8]; with Aromatase (Homo sapiens)) was “inactive” throughout. In test [6], the Potency is 33.5 µM (active).
For `COc1cc(/C=C/C(=O)N2CCN(CC(=O)N3CCCC3)CC2)cc(OC)c1OC`, the Potency result in [1], in test [2], in test [3], in test [4], in test [5] and in [6] was “inactive” each time. The Potency result in [7] and in [8] was “inactive” throughout.
As for `C#CCC(Cc1cnc2nc(N)nc(N)c2n1)c1ccc(C(=O)N[C@@H](CCC(=O)O)C(=O)O)cc1` (some centres undefined), the Potency result in [1], in test [3], in test [4], in test [5], in test [6] and in test [8] was “inactive” each time. Also, the Potency entry with Aromatase (Homo sapiens) is “inactive”. The Potency in test [2] is 0.75 µM (active).
As to `CCCCCCCCCCCCCCCCCC(=O)OCCO`, the Potency result in [1], in test [2], in [3], in test [4], in test [5] and in test [7] was “inactive” in each case. In addition, the Potency entry (in test [8]; with Aromatase (Homo sapiens)) was “inactive” in each case. Also, the Potency in test [6] was 9.44 µM (active).
In the case of `CNC[C@@H]1CC[C@@H](N)[C@@H](O[C@H]2[C@H](O)[C@@H](O[C@H]3OC[C@](C)(O)[C@H](NC)[C@H]3O)[C@H](N)C[C@@H]2N)O1`, the Potency result in [1], in test [2], in test [3], in test [4], in test [5] and in test [6] was “inactive” throughout. Also, the Potency result (in test [7]; in the test with Aromatase (Homo sapiens)) was “inactive” throughout.
As to `C=C1c2c(Cl)ccc(O)c2C(O)=C2C(=O)[C@]3(O)C(O)=C(C(N)=O)C(=O)[C@@H](N(C)C)[C@@H]3[C@@H](O)[C@H]12`, the Potency result in test [1], in test [2], in [3], in test [9], in [5] and in test [6] was “inactive” each time. In addition, the Potency result (in test [7]; in test [8]; in the test with Aromatase (Homo sapiens)) was “inactive” throughout.
`CC(=O)[C@@]1(O)CC[C@H]2[C@@H]3C=C(Cl)C4=CC(=O)[C@@H]5C[C@@H]5[C@]4(C)[C@H]3CC[C@@]21C`: the Potency entry in [1], in test [2], in test [3], in test [9], in test [5] and in test [6] was “inactive” each time. The Potency entry (in test [7]; in test [8]; with Aromatase (Homo sapiens)) was “inactive” throughout.
Consider `Cc1cc(-c2ccc(N=Nc3c(S(=O)(=O)O)cc4cc(S(=O)(=O)O)cc(N)c4c3O)c(C)c2)ccc1N=Nc1c(S(=O)(=O)O)cc2cc(S(=O)(=O)O)cc(N)c2c1O`, for which the Potency in [1] is 23.7 µM (active); in test [2] it was 11.9 µM (active); in test [8] it was 21.1 µM (active); with Aromatase (Homo sapiens) it was 11.9 µM (active). In addition, the Potency entry in test [3], in test [4] and in [5] was “inactive” throughout.
As to `c1ccc2c(CCC3CCNCC3)c[nH]c2c1`, the Potency in test [1] is 18.8 µM (active); in test [2] it was 21.1 µM (active). For the same compound, the Potency entry in test [3], in test [4], in test [5], in test [6], in test [7] and in test [8] was “inactive” each time. Besides, the Potency entry with Aromatase (Homo sapiens) is “inactive”.
`Nc1nc2[nH]cc(CCc3ccc(C(=O)N[C@@H](CCC(=O)O)C(=O)O)cc3)c2c(=O)[nH]1`: the Potency entry in test [1], in test [2], in [3], in test [4], in [5] and in test [6] was “inactive” throughout. Moreover, the Potency result (in test [7]; in test [8]; in the test with Aromatase (Homo sapiens)) was “inactive” in each case.
Turning to `CC(=O)N[C@@H](CC(=O)N[C@@H](CCC(=O)O)C(=O)O)C(=O)O`, the Potency result in [1], in test [2], in [3], in [9], in test [5] and in [6] was “inactive” throughout. For the same compound, the Potency entry (in [7]; in test [8]; with Aromatase (Homo sapiens)) was “inactive” in each case.
For `O=C(OCc1ccccc1)c1cccnc1`, the Potency result in test [1], in test [2], in test [3], in [4], in test [5] and in test [6] was “inactive” each time. Further, the Potency result (in test [7]; in test [8]; in the test with Aromatase (Homo sapiens)) was “inactive” throughout.
Consider `CC(C)[C@H](N)C(=O)OCC(CO)OCn1cnc2c(=O)[nH]c(N)nc21` (some centres undefined), for which the Potency entry in [1], in [2], in test [3], in test [9], in test [5] and in test [6] was “inactive” each time. The Potency result (in test [7]; in [8]; in the test with Aromatase (Homo sapiens)) was “inactive” each time.
On to `C=C(NC(=O)C(=C)NC(=O)c1csc(C2=N[C@@H]3c4csc(n4)[C@H]4NC(=O)c5csc(n5)[C@H]([C@](C)(O)[C@@H](C)O)NC(=O)[C@H]5CSC(=N5)C(=CC)NC(=O)C([C@@H](C)O)NC(=O)c5csc(n5)[C@]3(CC2)NC(=O)[C@H](C)NC(=O)C(=C)NC(=O)[C@H](C)NC(=O)C([C@@H](C)CC)NC2C=Cc3c([C@H](C)O)cc(nc3C2O)C(=O)O[C@@H]4C)n1)C(N)=O` (some centres undefined), for which the figures for the Potency in [1], in test [2] and in test [3] were 8.04 µM (active), 12.7 µM (active) and 5.69 µM (active), respectively. The Potency result (in test [9]; in test [6]; in test [7]; with Aromatase (Homo sapiens)) was “inactive” throughout.
